# Screening results: PubChem BioAssay, several laboratories
# HIF-2a block – HIF-2a reporter inhibitors, primary screen, luminescence, 786-0 RCC cells; actives 0.72% (n = 360,000); AID 624352, 2012; inhibition, % at 18.8 µM; 786-0 RCC cells HIF-2a reporter, luciferase luminescence, overnight;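 active = inhibition of the luminescence signal of 40% or more relative to plate controls, in a single-dose primary screen at 18.75 µM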
# EWS-Fli block – EWS/Fli-driven NR0B1 reporter inhibitors, primary screen, A673 cells, NR0B1 luciferase, luminescence, MLPCN library; actives 0.67% (n = 350,000); inhibition, % at 12.6 µM; viability-normalised;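 active = mean inhibition of at least 50% after viability correction, with every replicate also passing that limit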;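 note: firefly luciferase signal divided by Alamar Blue viability fluorescence both relative to DMSO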
# PAX8 inh HTS – inhibitors of PAX8-driven TPO luciferase reporter, primary screen, RMG-I cells, single concentration; inhibition, % at 12.6 µM; SteadyGlo, 24 h; actives 1.2% (n = 360,000);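 active = mean replicate inhibition at least 60% with every replicate also reaching 60%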;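 note: luciferase light reporting Pax8 driven TPO promoter activity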
# CF NFkB inh – inhibitors of PAF-induced NF-kB signaling, primary screen, cell-based, GFP fluorescence, uHTS. KKLEB NF-kB-GFP reporter, GFP fluorescence overnight. inhibition, % at 5 µM. actives 0.86% (n = 360,000). AID 588850, 2011;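 active = at least 50% inhibition at 5 µM, scaled per plate between neutral and stimulator controls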;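 note: PAF is a Pseudomonas aeruginosa culture filtrate used as stimulus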
# KKLEB cytotox – cytotoxicity in KKLEB CF airway cells, primary screen, cytotoxicity control for CF NF-kB inhibitor project, cell-based, uHTS, fluorescence assay plates; activity change (cytotoxicity), % at 5 µM; KKLEB CF airway cells viability, ATPlite luminescence, overnight; active compounds read low; cells stimulated with P. aeruginosa culture filtrate; actives 0.36% (n = 360,000);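 active = corrected activity change at or below -50% at 5 µM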
# CF NFkB inh conf – inhibitors of PAF-induced NF-kB signaling, retest, confirmation, cell-based, GFP fluorescence, single concentration; shares compounds with CF NFkB inh; KKLEB CF airway cells, overnight; AID 602472, 2012; inhibition, % at 5 µM; actives 64% (n = 1,300); in the data active = inhibition above about 40%;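 note: stimulus PAF is a Pseudomonas aeruginosa filtrate and not platelet activating factor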
# A number is an active result; n = inactive; u = inconclusive; x = not tested or not shown. Most compounds without a hit are left out; they make up all but 2.1% or so of the library.
SMILES,HIF-2a block,EWS-Fli block,PAX8 inh HTS,CF NFkB inh,KKLEB cytotox,CF NFkB inh conf
NC(=O)c1nc(-c2cccs2)nc2c1[nH]c(=O)n2-c1ccc(F)cc1,n,n,n,53,n,n
Cc1ccc(-c2ccc(C3[C@H]4CNC[C@@H]3N4C(=O)Nc3ccccc3Cl)cc2)cc1 (stereo not given in full),x,n,n,x,x,x
CC(C)(CNC(=O)CO/N=C1/C=C2CCC3C(C(O)C[C@@]4(C)C3CC[C@]4(O)C(=O)CO)[C@@]2(C)CC1)C(O)C(=O)O (stereo not given in full),n,n,n,69.5,n,n
O=C(Nc1cccnc1)c1sc2cccc(F)c2c1Cl,n,n,n,53,n,54
CC[C@@]1(c2cccc(C)c2)C(=O)N(C(=O)OC)N1C(=O)OC,n,n,n,54.1,n,n
CC1CCCCN1c1ncnc(N)c1[N+](=O)[O-] (stereo not given),n,n,n,73.8,n,64.2
O=S(=O)(N[C@@H]1CC[C@@H](CCn2cc(C3(O)CCCC3)nn2)O[C@H]1CO)c1ccc(Cl)cc1,x,n,n,x,x,x
CN(C)CCCNC(=O)C[C@H]1CC[C@@H]2[C@@H](COc3ccc(NC(=O)NC4CCCC4)cc3C(=O)N2C)O1,x,n,n,x,x,x
COCCCNC(=O)c1cccc(NC(=O)c2ccccc2)c1,n,x,n,n,n,x
COc1ccc2c(c1)[nH]c1c(=O)n(/N=C/C3C(C)C=C(C)CC3C)c(=O)[nH]c12 (stereo not given),n,n,n,n,n,x
CC1(Cc2ccc(F)cc2)C(=O)Nc2ccc(-c3cccnc3)cc21 (stereo not given),n,n,n,66.7,n,73.7
COc1cccc(-c2c(C(=O)N/N=C/c3sccc3C)nnn2-c2nonc2N)c1,n,n,n,50,n,n
COc1ccc(NC(=O)NNC(=O)COc2ccc3cc(Br)ccc3c2)c(OC)c1,n,x,n,52,n,n
C=Cc1ccc(CC2(C)C(=O)Nc3ccc(-c4cccnc4)cc32)cc1 (stereo not given),n,n,n,74.4,n,86.7
COCc1cc(=O)[nH]c(SCCS(=O)(=O)c2ccc(Cl)cc2Cl)n1,n,n,n,100.0,n,n
CCSc1nc(-c2ccc(OC)cc2)cc(-c2ccccc2)c1C#N,n,n,x,n,n,x
O=S(=O)(Nc1cccc(-c2ccc3nncn3n2)c1)c1cccc(F)c1,n,n,n,n,n,x
CCOC(=O)C1=C(CC)Nc2ccccc2N=C1NC(=O)c1oc2ccccc2c1C,n,n,64.5,76.2,n,94.8
O=S(=O)(c1ccccc1)N1CCCCN2[C@H](C1)[C@H](c1ccc(-c3ccccc3F)cc1)[C@@H]2CO,x,n,n,x,x,x
CCOC(=O)c1ccc2c(c1)nc(SC/C(O)=C(\C#N)c1nc3ccccc3[nH]1)n2CC,n,x,x,66,n,59
COc1ccc(CCNc2nc(-c3cccnc3)nc3ccccc23)cc1OC,n,n,n,58,n,n
Cc1ccc(S(=O)(=O)N(C)C[C@H]2OCCCC[C@H](C)Oc3ccc(NC(=O)Nc4ccccc4)cc3C(=O)N([C@@H](C)CO)C[C@@H]2C)cc1,x,n,x,x,x,x
O=c1[nH]c2ccccc2c(O)c1SCCO,n,n,n,n,n,x
Cc1ccc(C(=O)COC(=O)c2cc(Cl)ccc2O)cc1[N+](=O)[O-],n,x,n,52,n,47
COc1ccc(-c2[nH]n(-c3ccc([N+](=O)[O-])cc3)c(=O)c2C=NCc2ccccc2)cc1,n,n,n,50.5,n,n
SMILES,HIF-2a block,EWS-Fli block,PAX8 inh HTS,CF NFkB inh,KKLEB cytotox,CF NFkB inh conf
Cc1ccccc1-c1ccc(C2[C@@H]3CN(S(=O)(=O)c4ccccc4C)C[C@H]2N3)cc1 (stereo not given in full),x,n,n,x,x,x
NS(=O)(=O)c1ccc(CCNC(=O)c2ccc(C#CC3(O)CCCCC3)cc2)cc1,n,n,u,81,n,80
C=C1C(=O)O[C@@]23[C@H]1CC[C@@H](C)[C@@H]2CC[C@@]1(C)O[C@@H]31,n,x,x,54,n,71
O=C(C[C@H]1C=C[C@H](NC(=O)CCN2CCCCC2)[C@H](CO)O1)Nc1ccccc1,x,n,x,x,x,x
C/C=C/CN(C(=O)C#Cc1ccccc1)[C@H](CO[Si](C)(C)C(C)(C)C)c1ccccc1,x,n,n,x,x,x
COc1ccc(-c2csc(/C(C#N)=C\c3ccc(O)c([N+](=O)[O-])c3)n2)cc1OC,n,n,n,79.3,n,79.8
COc1ccc(COC(=O)C2=C(C)NC(=O)NC2c2ccc(F)cc2)cc1 (stereo not given),n,n,n,60,n,59
CCOc1ccccc1C(=O)NCC(=O)N1CCN(Cc2ccc3c(c2)OCO3)CC1,n,x,x,74.2,n,n
C[C@@H]1CN([C@H](C)CO)S(=O)(=O)c2ccc(C#Cc3cccnc3)cc2O[C@@H]1CN(C)C,x,n,x,x,x,x
Cc1ccc(C)c(S(=O)(=O)N(C(=O)c2ccncc2)c2ccc(OC(=O)c3ccncc3)cc2)c1,n,n,n,69.0,n,85.0
CCN(CCCc1ccccc1)CCCc1ccccc1,n,n,n,54,n,n
Cc1cc(N/N=C(/CCC(=O)O)C(=O)O)nc2ccccc12,n,n,n,n,n,x
COc1ccc(Cn2c(C3CC3)nc3ccc(NC(C)=O)cc3c2=O)cc1,n,x,x,n,n,x
CC(=O)C1=C(c2cccc([N+](=O)[O-])c2)N(C(C)=O)n2c(C)nnc2S1,n,n,n,51.8,n,n
Cc1ccc(NC(=O)Nn2cnnc2)cc1Cl,n,x,n,n,n,x
CCC(=O)N1CC(=O)N2[C@@H](CO)[C@@H](c3ccc(-c4ccc(C#N)cc4)cc3)[C@@H]2C1,x,n,x,x,x,x
CC1(C)CC(=O)C=C(NC2=CC3OC(c4ccccc4)OCC3OC2=O)C1 (stereo not given),n,n,u,72,n,52
c1nc(N2CCOCC2)c2c3c(sc2n1)CCCC3,n,x,x,55,n,70
Cc1cccc(N2CCN(C(=O)CCn3c(=S)[nH]c4cc5c(cc4c3=O)OCO5)CC2C)c1 (stereo not given),n,x,x,69,n,101
CCC1CCCCN1C(=O)CCCOc1ccccc1 (stereo not given),n,x,x,n,n,x
CN(C)CCCNC(=O)/C(=C/c1ccc(-c2ccc([N+](=O)[O-])cc2)o1)NC(=O)c1ccccc1,n,n,n,n,n,x
C[C@@H]1CN([C@@H](C)CO)C(=O)c2cc(C#CC3CCCC3)cnc2O[C@H]1CN(C)C(=O)Cc1ccccn1,x,n,n,x,x,x
CO[C@@H]1CN(C)C(=O)c2ccc(NS(=O)(=O)CC(F)(F)F)cc2OC[C@H](C)N(C(=O)c2ccc3c(c2)OCO3)C[C@H]1C,x,n,n,x,x,x
Cc1cc(Br)cn2c(Cc3ccsc3)c(-c3ccco3)nc12,n,n,n,60,n,n
